The nature of test [1]: Quantitative High-Throughput drug screen in 47 multiple myeloma cell lines against the NCATS MIPE library collection: KMS12PE_JCRB cell viability assay (AID 1918972). Note: nearly all actives have a fitted effect of over 30% in size. Note: potency is the fitted concentration of half-maximal effect. The method in brief: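 Myeloma cell lines, 500 cells per well, exposed to MIPE 4.0 library compounds for 48 h at 37C, 5% CO2. Viability from ATP by CellTiter-Glo luminescence; normalised to DMSO (100%) and media-only (0%) wells.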

Test [2] can be described thus: Quantitative High-Throughput drug screen in 47 multiple myeloma cell lines against the NCATS MIPE library collection: NCIH929_DSMZ cell viability assay (AID 1918978). Note: nearly all actives have a fitted effect of over 35% in size. Note: potency is the fitted concentration of half-maximal effect. The method in brief: (§1)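 500 cells/well per myeloma line exposed to pinned MIPE 4.0 compounds for 48 h at 37 °C, 5% CO2. Viability read as ATP by CellTiter-Glo luminescence, normalised to DMSO-only (100%) and media-only (0%) wells.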

Test [3] can be described thus: Quantitative High-Throughput drug screen in 47 multiple myeloma cell lines against the NCATS MIPE library collection: OCIMY1_PLB cell viability assay (AID 1918979). Note: nearly all actives have a fitted effect of over 35% in size. The method in brief: as §1
Test [4] can be described thus: Quantitative High-Throughput drug screen in 47 multiple myeloma cell lines against the NCATS MIPE library collection: LP1_DSMZ cell viability assay (AID 1918982). Note: nearly all actives have a fitted effect of over 35% in size. Note: potency is the fitted concentration of half-maximal effect. The method in brief: as §1
Test [5] is described as follows: Quantitative High-Throughput drug screen in 47 multiple myeloma cell lines against the NCATS MIPE library collection: KMS28PE_JCRB cell viability assay (AID 1918983). Note: nearly all actives have a fitted effect of over 35% in size. Note: potency is the fitted concentration of half-maximal effect. In a few lines: as §1
Test [6] in a line: Quantitative High-Throughput drug screen in 47 multiple myeloma cell lines against the NCATS MIPE library collection: KMS34_JCRB cell viability assay (AID 1918985). Note: nearly all actives have a fitted effect of over 40% in size. Note: potency is the fitted concentration of half-maximal effect. The method in brief: as §1
Test [7] in a line: Quantitative High-Throughput drug screen in 47 multiple myeloma cell lines against the NCATS MIPE library collection: OPM1_PLB cell viability assay (AID 1918989). Note: nearly all actives have a fitted effect of over 40% in size. Note: potency is the fitted concentration of half-maximal effect. In a few lines:
as §1

Test [8] in a line: Quantitative High-Throughput drug screen in 47 multiple myeloma cell lines against the NCATS MIPE library collection: SKMM1_PLB cell viability assay (AID 1919863). Note: nearly all actives have a fitted effect of over 35% in size. Note: potency is the fitted concentration of half-maximal effect. Conditions: SKMM1 myeloma viability, CellTiter-Glo ATP, 48 h; viability: active compounds read low. The method in brief:
as §1
On the technique in general: Cellular ATP, detected with luciferase, serves as a proxy for viable cell number.

Test [9] is described as follows: Quantitative High-Throughput drug screen in 47 multiple myeloma cell lines against the NCATS MIPE library collection: U266_ATCC cell viability assay (AID 1919864). Note: nearly all actives have a fitted effect of over 35% in size. Note: potency is the fitted concentration of half-maximal effect. The method in brief: as §1
Test [10] can be described thus: Quantitative High-Throughput drug screen in 47 multiple myeloma cell lines against the NCATS MIPE library collection: KMS20_JCRB cell viability assay (AID 1918973). Note: potency is the fitted concentration of half-maximal effect; nearly all actives have a fitted effect of over 45% in size. The method in brief: (§2)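 Primary qHTS used for cherry-picking: cells at 500/well, library compounds for 48 h (37C, 5% CO2), luminescent ATP assay.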
Test [11] is described as follows: Quantitative High-Throughput drug screen in 47 multiple myeloma cell lines against the NCATS MIPE library collection: KMS26_JCRB cell viability assay (AID 1918975). Note: nearly all actives have a fitted effect of over 45% in size. In a few lines: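 Myeloma cells (500 per well) were exposed to MIPE 4.0 compounds by pin transfer and incubated 48 hours at 37C, 5% CO2. Viability was read as ATP by CellTiter-Glo luminescence, normalised to DMSO (100%) and media-only (0%) wells.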

Test [12] can be described thus: Quantitative High-Throughput drug screen in 47 multiple myeloma cell lines against the NCATS MIPE library collection: MM1S_ATCC cell viability assay (AID 1918980). Note: nearly all actives have a fitted effect of over 45% in size. Note: potency is the fitted concentration of half-maximal effect. In a few lines: as §1
Test [13] can be described thus: Quantitative High-Throughput drug screen in 47 multiple myeloma cell lines against the NCATS MIPE library collection: MM1R_ATCC cell viability assay (AID 1918981). Note: nearly all actives have a fitted effect of over 35% in size. Note: potency is the fitted concentration of half-maximal effect. The method in brief:
as §1

A short description of test [14]: Quantitative High-Throughput drug screen in 47 multiple myeloma cell lines against the NCATS MIPE library collection: L363_DSMZ cell viability assay (AID 1918984). Note: nearly all actives have a fitted effect of over 40% in size. Note: potency is the fitted concentration of half-maximal effect. The method in brief:
as §1

A short description of test [15]: Quantitative High-Throughput drug screen in 47 multiple myeloma cell lines against the NCATS MIPE library collection: OCIMY7_PLB cell viability assay (AID 1918987). Note: nearly all actives have a fitted effect of over 65% in size. Note: potency is the fitted concentration of half-maximal effect. As to conditions: OCI-MY7 myeloma viability, CellTiter-Glo ATP, 48 h; viability (% of DMSO): at 45.8 µM (top of the series). In a few lines: as §1
Test [16] is described as follows: Quantitative High-Throughput drug screen in 47 multiple myeloma cell lines against the NCATS MIPE library collection: OCIMY5_PLB cell viability assay (AID 1918988). Note: nearly all actives have a fitted effect of over 65% in size. Note: potency is the fitted concentration of half-maximal effect. In a few lines:
as §1

A short description of test [17]: Quantitative High-Throughput drug screen in 47 multiple myeloma cell lines against the NCATS MIPE library collection: MOLP8_DSMZ cell viability assay (AID 1918977). Note: nearly all actives have a fitted effect of over 45% in size. Note: potency is the fitted concentration of half-maximal effect. In a few lines: as §1
Test [18] in a line: Quantitative High-Throughput drug screen in 47 multiple myeloma cell lines against the NCATS MIPE library collection: MMM1_PLB cell viability assay (AID 1918976). In a few lines:
as §1

A short description of test [19]: Quantitative High-Throughput drug screen in 47 multiple myeloma cell lines against the NCATS MIPE library collection: KMS21BM_JCRB cell viability assay (AID 1918974). Note: potency is the fitted concentration of half-maximal effect. Conditions: ATP luminescence, 48 h; viability: at 45.8 µM (top of the series) unless noted. The method in brief:
as §2

Inconclusive results are not listed. Values without a mark were called inactive. The source made the active and inactive calls. Calls come from the whole dose curve; as a rule, active = well fitted curve in the direction sought with a large enough effect; inconclusive = small, poorly fitted or top-dose-only effect, or another doubt; inactive = no such curve, though single readings can be large; an effect the other way counts as inactive or inconclusive.

With `CCC(=O)O[C@]1(C(=O)CO)CC[C@H]2[C@@H]3CCC4=CC(=O)CC[C@]4(C)[C@@H]3CC[C@@]21C`, the Potency entry in [1], in test [2], in test [3], in [5], in test [7] and in [9] was “inactive” throughout. The values for the Potency in test [4] and in [6] were 5.26 µM (active) and 0.0017 µM (active), respectively. For the same compound, the viability (commonly a read-out of living cells in per cent, often relative to untreated cells) in test [8] is 108%.
On to `O=C(O)CCC1CCC(c2cc(F)ccc2F)(S(=O)(=O)c2ccc(Cl)cc2)CC1` (stereo unspecified), for which the Potency in [10] is 5.26 µM (active); in test [2], 8.33 µM (active); in test [12], 1.66 µM (active); in [14] it was 16.6 µM (active); in test [15], 2.64 µM (active); in test [7], 5.26 µM (active). In addition, the Potency in [9] was 6.62 µM (active). Further, the Potency result in test [11], in test [3], in test [13], in test [4], in [5] and in [16] was “inactive” throughout.
Take `CO[C@H]1C[C@@H]2CC[C@@H](C)[C@@](O)(O2)C(=O)C(=O)N2CCCC[C@@H]2C(=O)O[C@H]([C@H](C)C[C@@H]2CC[C@H](OC(=O)C(C)(CO)CO)[C@H](OC)C2)CC(=O)[C@H](C)C=C(C)[C@@H](O)[C@@H](OC)C(=O)[C@H](C)C[C@H](C)C=CC=CC=C1C`: the Potency in test [10] is 11.8 µM (active); in test [2] it was 18.7 µM (active). Further, in [12], the Potency result is “inactive”.
Turning to `O=C(O)c1ccccc1C(=O)Nc1ccc(-c2ccccc2)cc1`, the Potency entry in [1], in test [17], in test [2], in test [13], in [4] and in test [5] was “inactive” each time. In addition, the Potency entry in [14], in test [6], in [15] and in [16] was “inactive” each time.
`CC#CCn1c(N2CCC[C@@H](N)C2)nc2c1c(=O)n(Cc1nc(C)c3ccccc3n1)c(=O)n2C`: the Potency entry in test [1], in test [11], in test [3], in test [13], in [4] and in [5] was “inactive” each time. Also, the Potency in test [12] is 20.9 µM (active); in test [6], 4.18 µM (active); in [16], 26.4 µM (active).
Take `Clc1ccc(-c2nc3sccn3c2C=NOCc2ccc(Cl)c(Cl)c2)cc1`: the Potency result in test [1], in test [11], in [2], in test [3], in [12] and in test [13] was “inactive” in each case. For the same compound, the Potency entry in test [4], in test [6] and in test [7] was “inactive” in each case. Further, in test [18], the Potency is 0.372 µM (active). Further, the viability in test [8] is 102%.
On to `C[N+](C)(C)CC(=O)O`, for which the Potency entry in test [1], in test [2], in test [12], in test [13], in test [5] and in test [14] was “inactive” throughout. Also, the Potency result in test [6] and in test [9] was “inactive” each time.
In the case of `NC(=O)NN=Cc1ccc([N+](=O)[O-])o1`, the Potency was 5.9 µM (active) in test [19] and 23.5 µM (active) in [14]. Further, the Potency entry in test [17], in [5] and in [6] was “inactive” in each case. Besides, the viability in [8] was 122%.
`O=c1c(-c2ccc(O)cc2)coc2cc(O)ccc12`: the Potency result in test [1], in test [2], in test [4], in [6], in test [15] and in test [7] was “inactive” each time. The Potency entry in [9] was “inactive”. For the same compound, the Potency in test [18] was 5.26 µM (active); in test [12], 13.2 µM (active); in test [16], 14.8 µM (active).
Take `CCNc1cc(NC2CCC(O)CC2)nc(Nc2ccc3c(ccn3Cc3ccccc3)c2)n1` (stereo unspecified): the Potency in [10] was 37.2 µM (active); in test [4] it was 20.9 µM (active); in [5] it was 23.5 µM (active); in test [7] it was 29.6 µM (active); in test [8] it was 18.7 µM (active).
In the case of `CC[C@@H]1C=C(C)C[C@H](C)C[C@H](OC)[C@H]2O[C@@](O)(C(=O)C(=O)N3CCCC[C@@H]3C(=O)O[C@H](C(C)=C[C@@H]3CC[C@H](Cl)[C@H](OC)C3)[C@H](C)[C@@H](O)CC1=O)[C@H](C)C[C@H]2OC`, the Potency in test [1] is 7.43 µM (active); in test [18], 11.8 µM (active); in [12], 14.8 µM (active); in test [5], 16.6 µM (active); in [14], 10.5 µM (active); in test [6], 16.6 µM (active). The Potency in test [15] was 10.5 µM (active); in test [16] it was 16.6 µM (active).
Take `CCn1cc(C(=O)O)c(=O)c2ccc(C)nc21`: the Potency result in test [1], in test [2], in test [13], in [4], in test [5] and in test [14] was “inactive” in each case. Besides, the Potency result in [6] and in [7] was “inactive” in each case. Moreover, in test [8], the viability was 130%.
In the case of `Clc1ccc(COC(Cn2ccnc2)c2ccc(Cl)cc2Cl)cc1` (stereo unspecified), the Potency in test [1] was 23.5 µM (active). In test [17], the Potency result was “inactive”.
Regarding `NC(=O)c1ccc2nc(-c3ccc(Oc4ccc(Cl)cc4)cc3)[nH]c2c1`, the Potency in [10] was 5.26 µM (active); in test [19], 18.7 µM (active); in test [2], 0.0235 µM (active); in [7] it was 6.62 µM (active). The Potency entry in [5] and in test [9] was “inactive” throughout.
`C=CCc1ccc(O)c(-c2ccc(O)c(CC=C)c2)c1`: the Potency in [10] is 23.5 µM (active); in test [12], 18.7 µM (active); in [16], 18.7 µM (active); in [9], 16.6 µM (active).
As for `O=C(O)c1cc(O)c2c(c1)C(=O)c1cccc(O)c1C2=O`, the Potency entry in [1], in test [2], in test [3], in [12] and in test [7] was “inactive” in each case. The Potency in test [18] is 2.15 µM (active); in [17], 38.2 µM (active); in [5] it was 30.3 µM (active); in test [16], 48.1 µM (active).
Regarding `CC=CCC=CCCC(=O)[C@H]1O[C@@H]1C(N)=O`, the Potency is 23.5 µM (active) in test [1]; 14.8 µM (active) in [17]; 20.9 µM (active) in [12]; 18.7 µM (active) in test [13]; 18.7 µM (active) in test [14]; 14.8 µM (active) in test [15]. The figures for the Potency in [16] and in test [8] were 14.8 µM (active) and 18.7 µM (active), respectively.
`CC1CCC(C(=O)N(c2cc(C#CC(C)(C)C)sc2C(=O)O)C2CCC(O)CC2)CC1` (stereo unspecified): the Potency entry in [1], in test [3], in test [12], in [14] and in test [9] was “inactive” throughout. In addition, in test [15], the Potency was 23.5 µM (active).

The record behind these values is PubChem BioAssay (NCATS).
